The list is a sample of the results. The true hit rate is not given.
B1: il10ra_site1_normal_mot_HHH_b2_08186_000000021_0001_43_56_H_._HHH_b2_05014_af2_0002_0000100001_0000002_0 (protein)
chain: SSSSDEEELRELIEEAEELLERGNPEEALEVVLRALQLAFELSNAETLQRIWELLKRIATSSSSS
B2: il10ra_site1_sap_21_mot_HHH_b2_02463_af2_000000222_0001_1_19_H_._HHH_b1_01285_0001_0000200013_0000001_0_0001 (protein)
chain: SSSSDEANQEALELVVEAVRLALRGNPEEAKEVLEEARELAREGNNERLVKMIEDMLRALDSSSS
B3: il10ra_site1_sap_26_mot_HHH_b1_01707_000000240_0001_1_17_H_._HHH_b2_07405_0001_0000500060_0000001_0_0001 (protein)
chain: SSSSDQEFARLMMEALHLAFQLRDPETLRELWELYRRYAEEGDPRYEEALEELLEELRERSSSSS
B4: il10ra_site1_normal_mot_HHH_b2_03328_af2_000000127_0001_1_19_H_._f3d5fbb9806109dc41c8faca98c9de00_0001_1_0001_0000300008_0000002_0_af2pred_dldesign_0_af2pred (protein)
chain: LELSRLLSDAVITAKNPELAQRLAEVAREIAEDPSKLEELLAELLEEAKAAGDEEVVALLEKALE
B5: il10ra_site1_normal_mot_HHH_b2_06767_000000020_0001_41_56_H_._HHH_b2_06012_0001_0000200016_0000002_0_af2pred_0001 (protein)
chain: SSSSSVHEAAQLLLRVARALKEGDEELLEELRKELEELLKKLDDERARLAVRAALAAIKNFSSSS
B6: il10ra_site1_sap_27_mot_HHH_b1_06128_000000102_0001_1_20_H_._HHH_b1_02043_af2_0001_0000100004_0000002_0_0001 (protein)
chain: SSSSDVEEEVRELLEEAQRYYEEGNPQEVFRLIEEAIKVASEHGDEEAQKLVHEFLHEMFGSSSS
B7: il10ra_site1_normal_mot_HHH_b2_00984_000000042_0001_1_20_H_._HHH_b1_04863_af2_0001_0000500015_0000001_0 (protein)
chain: SSSSSDEEEELEELLEQLKKALEENDRELVAQLARRLVQLAFRLSDPEALQEAWELIRLLSSSSS
B8: il10ra_site1_normal_mot_HHH_b1_01821_000000158_0001_23_39_H_._HHH_b1_04578_0001_0000500034_0000001_1 (protein)
chain: SSSSSEFQRLAQRAVQLAFRLSDQEVLRRIWELFKRYIEEGDPRLEEELEELLEELEERGSSSSS
B9: il10ra_site1_normal_mot_HHH_b2_00277_af2_000000172_0001_1_17_H_._HHH_b1_06276_0001_0000100006_0000001_0_af2pred_0001 (protein)
chain: SSSSSSTEEEVEELLEEAKRIEDPEERSYVLTEAWALAYRLNDPELEREIEEVAKRLTSSSSSSS
B10: il10ra_site1_sap_17_mot_HHH_b2_04681_000000155_0001_43_57_H_._HHH_b2_07038_af2_0001_0000400013_0000001_0_0001_af2pred_dldesign_0_af2pred (protein)
chain: SSSSSSSDPERILALIRRALEEEDPEKARELLEEALRLAKEAGNEVAIRAAEYLLRQVSSSSSSS
B11: il10ra_site1_normal_mot_HHH_b2_03328_af2_000000127_0001_1_19_H_._HHH_b1_08499_0001_0000200023_0000001_0 (protein)
chain: SSSSDVAEEAYELSRRAAELLYQGNPEEARELLEEAEELLKERGDHVILFAVRLLLRILNSSSSS
B12: il10ra_site1_normal_mot_HHH_b2_00475_000000107_0001_44_57_H_._HHH_b2_03520_0001_0000400025_0000001_0 (protein)
chain: SSSSDEEEVSHLLFRALQLLEEGDKEEAEELVEEAKRIAEESNDPELERYVEIAEHFVKAHSSSS
B13: il10ra_site1_sap_33_mot_HHH_b2_07521_000000141_0001_20_37_H_._HHH_b2_01915_0001_0000700039_0000001_1_0001 (protein)
chain: SSSSSEEVEELLEQARELAEEGDFEEAAKLLLEALQIAAELQDPELLRLVWEVLHEVARLNSSSS
B14: il10ra_site1_sap_40_mot_HHH_b1_00102_af2_000000216_0001_43_57_H_._HHH_b1_07360_0001_0000500039_0000002_0_0001_af2pred_0001 (protein)
chain: SSSSSDEEELEEEAKRLMEELEKHGDPELFTRLAELAKLLAELGNPLFEEVAELLARLQSSSSSS
B15: il10ra_site1_sap_25_mot_HHH_b2_05540_000000178_0001_1_18_H_._ems_p1-15H-GBL-16H-GABBL-16H_0381_0001_0001_0001_0001_0000500025_0000002_0_0001 (protein)
chain: SSSSSDMEELYRRIAELLRRLREVSPEEREELLREAKELAEELNNEYLKRAIEHMARAVNSSSSS
B16: il10ra_site1_sap_27_mot_HHH_b2_02537_000000065_0001_1_20_H_._HHH_b2_03111_af2_0001_0000200010_0000001_0_0001 (protein)
chain: SSSSSAAEELKEIIEELLRLQREGDEEEFEKLIEEAERELKEKGDQLSLRIIEYILRLFHSSSSS
B17: il10ra_site1_normal_mot_HHH_b1_02062_000000185_0001_1_20_H_._HHH_b1_02799_af2_0001_0000300032_0000001_0 (protein)
chain: SSSSDELLQEVYELSREAAELDSDGDKEEAEKILEEAEEIAKELGNELFLFQVEYMLRLLKSSSS
B18: il10ra_site1_normal_mot_8756ee2cf497b5429c717dfc0c0bcfd6_0001_000000186_0001_1_13_H_._HHH_b2_02097_0001_0000100006_0000001_0 (protein)
chain: SSSSDLEEAIELVRRVVELLHEGNVEEARELVEEAEKVVEEAGNDVLRWQLEYLKRLLERDSSSS
B19: il10ra_site1_normal_mot_HHH_b2_02053_af2_000000006_0001_3_19_H_._HHH_b1_07461_0001_0000100009_0000001_0_af2pred_0001 (protein)
chain: SSSSSASEEVRKLLREALELLDKGNPEEAEELVEEAVRIAEENNNPVLLFVAEFLLKDIRGSSSS
B20: il10ra_site1_normal_mot_HHH_b2_00837_af2_000000287_0001_40_54_H_._HHH_b2_01069_af2_0001_0000200019_0000002_0 (protein)
chain: SSSSDEEERIKKLIEEVEELLEEGDPEEALELLFEATHFALELGNAELLREIWELVRSLKSSSSS
B21: il10ra_site1_normal_mot_HHH_b2_02386_000000054_0001_1_20_H_._HHH_b2_05043_0001_0000400073_0000003_0 (protein)
chain: SSSSTDESYELLREAIEEVIRLYKEGNPEEAEKVVEEVARRLEELGNPLAARQLENLLRLLSSSS
B22: il10ra_site1_normal_mot_HHH_b1_04771_000000013_0001_40_56_H_._HHH_b2_04957_af2_0001_0000100002_0000001_1 (protein)
chain: SSSSSEEVEEAVELSTKAFRLALRGNDEEAEEVLKEALKIAEEGNDPRIREVVEDLLQALSSSSS
B23: il10ra_site1_normal_mot_HHH_b1_01879_000000050_0001_1_18_H_._HHH_b1_00727_af2_0001_0000600044_0000002_0_af2pred_0001 (protein)
chain: SSSSSEEVLRLLLEALKLIRRGDLEEAEEVLKEMERLAEELNDEQARRAVEVLKRLLEELGSSSS
B24: il10ra_site1_sap_19_mot_HHH_b2_00335_000000038_0001_43_57_H_._HHH_b1_03234_0001_0000400063_0000002_0_0001 (protein)
chain: SSSSEAVKRVAELLREASKLQNDGNPEEAERVAEEALEVAEEGNNPLLEWQARFLLHRIRNSSSS
B25: il10ra_site1_normal_mot_HHH_b1_02708_af2_000000019_0001_23_39_H_._e0a7e7c149437fae01dc270677924e9f_0001_1_0001_0000100001_0000001_0 (protein)
chain: SLEEEVTELVRELGLPPMVESAVRSFVLAKELGDEEYLKIAEHFLEAQARRDPNVEEVLRFLRER
B26: il10ra_site1_normal_mot_HHH_b2_04646_000000019_0001_1_20_H_._HHH_b2_05789_af2_0001_0000400029_0000001_0 (protein)
chain: SSSSSDEEEAREEAERLLEEAEQIEDRHEVARLLYRASRLAAEGQDDELARRLVKLFARLSSSSS
B27: il10ra_site1_normal_mot_HHH_b2_00475_000000107_0001_44_57_H_._HHH_b2_01638_af2_0001_0000900052_0000002_0 (protein)
chain: SSSSEAEQRVAELLFRALRLLYEGNPEEAKEVVEEARRLAEENNDEELEEYVRILKHFIESHSSS
B28: il10ra_site1_normal_mot_8756ee2cf497b5429c717dfc0c0bcfd6_0001_000000186_0001_1_13_H_._HHH_b2_00335_af2_0001_0000300021_0000001_0_af2pred_0001 (protein)
chain: SSSSSDRLRELLELLRRIIELSRDGDPEEARKLIEEAQELAEELNDEVAKAILEFLEEHVNSSSS
B29: il10ra_site1_normal_mot_HHH_b1_00999_000000080_0001_41_55_H_._HHH_b1_02031_af2_0001_0000100001_0000001_0 (protein)
chain: SSSSSDEEEEEVERLLEEAEKIPDPRERNEILLEALHIALELGDEELLQLVWKVVKELGSSSSSS
B30: il10ra_site1_normal_mot_HHH_b1_05326_000000242_0001_1_20_H_._HHH_b1_05311_0001_0000100004_0000001_0 (protein)
chain: SSSSSSDEALELSRRAFKAALHGNPEEARELLEEALELAEERGDERLARIIQDLLKVLSSSSSSS
B31: il10ra_site1_sap_12_mot_HHH_b1_06789_af2_000000041_0001_1_20_H_._HHH_b2_05839_af2_0001_0000300031_0000002_0_0001 (protein)
chain: SSSSSDEEEIEELLREIKELLENNDRERALELIQEALRVIFQHSDEEALRELFELVRKLGSSSSS
B32: il10ra_site1_sap_22_mot_HHH_b2_03220_af2_000000223_0001_23_40_H_._HHH_b1_01542_0001_0000500044_0000001_0_0001_af2pred_0001 (protein)
chain: SSSSSEEEVEELERRIEELLEEGNRHEAAALILRLFALAHELRDPEVEEEARRLAQLAANSSSSS
B33: il10ra_site1_normal_mot_HHH_b2_06857_af2_000000179_0001_42_54_H_._HHH_b1_05676_af2_0001_0000100011_0000001_0 (protein)
chain: SSSSDETEEVVELLRRAAELHSDGDHEEARRLLEEAQELAEELGNELLRYQIEFAERSLDSSSSS
B34: il10ra_site1_sap_25_mot_HHH_b1_01879_000000050_0001_1_18_H_._HHH_b1_08444_0001_0000100004_0000001_0_0001 (protein)
chain: SSSSSTQELYELSRKAMELLRNGNPEEAEKLLEEALELAEEEGNWAAIVALRYILRAIRRSSSSS
B35: il10ra_site1_sap_17_mot_HEEHE_1605_000000211_0001_40_56_H_._9e622f7d73aa0ff91040b48e8c7f7504_0001_1_af2_0001_0000600013_0000002_0_0001 (protein)
chain: SSSSSDANHEALELVLEAMHAMLRGDREEAERLLEEALELAREGNNERLAKQIEILLENASSSSS
B36: il10ra_site1_normal_mot_HHH_b1_04065_000000255_0001_41_56_H_._HHH_b1_07236_0001_0000100003_0000001_1 (protein)
chain: SSSSDEEYRREVEELLEEAEQIEDPHERAEVLARALRRAYEGRDPELFRLVDRVAIELYFSSSSS
B37: il10ra_site1_sap_21_mot_HHH_b2_06979_000000158_0001_42_57_H_._HHH_b1_00540_af2_0001_0000100003_0000001_0_0001 (protein)
chain: SSSTLTERIYKLSEKALELLKQGDTEEAEEVVEEAIELAEEAGSRVLAHVLEFLLEAIKRRSSSS

Each binder was assayed against il10ra, Q13651 (assay: yeast display titration).
il10ra, Q13651, sequence (Q13651 whole entry): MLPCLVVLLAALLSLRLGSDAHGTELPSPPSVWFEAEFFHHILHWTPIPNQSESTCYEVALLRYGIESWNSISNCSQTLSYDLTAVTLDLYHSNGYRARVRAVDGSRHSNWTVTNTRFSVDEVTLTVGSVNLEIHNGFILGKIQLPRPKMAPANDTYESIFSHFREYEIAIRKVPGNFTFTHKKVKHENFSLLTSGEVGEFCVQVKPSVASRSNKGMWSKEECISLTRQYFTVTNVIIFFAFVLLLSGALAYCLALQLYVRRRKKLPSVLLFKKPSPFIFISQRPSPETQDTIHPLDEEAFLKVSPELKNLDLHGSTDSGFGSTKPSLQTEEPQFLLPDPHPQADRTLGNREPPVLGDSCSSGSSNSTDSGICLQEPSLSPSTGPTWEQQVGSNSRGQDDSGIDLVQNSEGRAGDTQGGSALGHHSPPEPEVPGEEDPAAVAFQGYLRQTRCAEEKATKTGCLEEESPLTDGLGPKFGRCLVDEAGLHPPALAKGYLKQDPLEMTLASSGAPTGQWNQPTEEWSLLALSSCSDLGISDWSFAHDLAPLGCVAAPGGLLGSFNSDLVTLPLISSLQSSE

Apparent Kd, inactive:
B1 no binding seen, B2 no binding seen, B3 no binding seen, B4 no binding seen, B5 no binding seen, B6 no binding seen, B7 no binding seen, B8 no binding seen, B9 no binding seen, B10 no binding seen, B11 no binding seen, B12 no binding seen, B13 > 2.78 µM, B14 no binding seen, B15 no binding seen, B16 no binding seen, B17 no binding seen, B18 no binding seen, B19 no binding seen, B20 no binding seen, B21 no binding seen, B22 no binding seen, B23 no binding seen, B24 no binding seen, B25 no binding seen, B26 no binding seen, B27 no binding seen, B28 no binding seen, B29 no binding seen, B30 no binding seen, B31 no binding seen, B32 no binding seen, B33 no binding seen, B34 no binding seen, B35 no binding seen, B36 no binding seen, B37 no binding seen
